From PubChem BioAssay (Tox21) come the findings set out here.

Molecules are shown by their SMILES. Inconclusive results are not listed. Entries that show only a call come without a potency. Calls of active or inactive are those of the source. The call rests on the fitted dose curve; in most records, active means well fitted cell-killing curve with a large enough effect in the repeat runs; inconclusive means weak or mixed curves, or effect the other way; inactive means flat fitted curve, though single readings scatter.
Potency means the concentration at half of the fitted maximal effect.

This test is described as follows: Human pregnane X receptor (PXR) small molecule agonists, qHTS cell viability counter screen (AID 1346977). Further: nearly all actives have a fitted effect of over 50% in size. Conditions: PXR-Luc HepG2 viability, CellTiter-Fluor, 24 h; series mostly up to 92.4 µM. The essentials: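 HepG2 cells stably carrying the PXR-Luc reporter are cultured with 5% charcoal-stripped FBS and treated with compounds for 24hr. CellTiter-Fluor is added at 23hr and fluorescence is read after 1hr.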
For orientation: qHTS replaces the single test concentration by a dilution series.
As for `CCC(N)(CO)CO`, the Potency result was “inactive”. Same read-out and setting: in the case of `COc1cc(-c2nc(NC(=O)c3cc4cc(C)cc(C)c4n3CC(=O)O)sc2CCC2CCCCC2)c(OC)cc1Cl` it was 31.5 µM (active); in that of `CSc1ccc(/C=C2/C(C)=C(CC(=O)O)c3cc(F)ccc32)cc1`, “inactive”. Still for that read-out and setting: in the case of `O=C1C=CC(=O)N1c1ccc(Cc2ccc(N3C(=O)C=CC3=O)cc2)cc1` it was 61.1 µM (active); in that of `CN(C)[C@@H]1C(=O)C(C(N)=O)=C(O)[C@@]2(O)C(=O)C3=C(O)c4c(O)cccc4C[C@H]3C[C@@H]12`, “inactive”; in that of `Fc1ccc([C@@H]2CCNC[C@H]2COc2ccc3c(c2)OCO3)cc1`, 29.8 µM (active). For `O=C1c2ccccc2Cc2ccccc21`, the Potency entry was “inactive”. With `O=c1[nH]cnc2nc[nH]c12`, the Potency entry was “inactive”. On the same count and under the same terms, the result for `Nc1cc(C(F)(F)F)ccc1S` reads “inactive”; that for `Oc1cccc2cc3cccc(O)c3c(O)c12`, “inactive”. With `O=C(O)c1c(Cl)cccc1Cl`, the Potency result is “inactive”. Same read-out and setting: in the case of `CCCCCCCC(=O)[O-].CCCCCCCC(=O)[O-].[Zn+2]` it was “inactive”. For the compound `COc1c(C)c2c(c(O)c1C/C=C(\C)CCC(=O)O)C(=O)OC2`, the Potency entry is “inactive”. For `CCC(C)(C)C1CCCCC1OC(C)=O` (configuration not stated), the Potency entry is “inactive”. `CSc1ccc(C(=O)c2[nH]c(=O)[nH]c2C)cc1`: the Potency result is “inactive”. For the compound `CC(NN)c1ccccc1` (configuration not stated), the activity change, negative = cytotoxicity was 0.166% [at 19 µM] (inactive). For `CC(C)=CCOc1ccc(/C=C/C(=O)c2ccc(OCC=C(C)C)cc2OCC(=O)O)cc1`, the Potency entry is “inactive”. On the same count and under the same terms, the result for `Cc1cccc(CN2CCN(C(c3ccccc3)c3ccc(Cl)cc3)CC2)c1` (configuration not stated) reads “inactive”. For `N#CSc1ccc(N)c([N+](=O)[O-])c1`, the Potency is 30.8 µM (active). In the case of `O=C(c1ccc(F)cc1)C1CCN(CCn2c(=O)[nH]c3ccccc3c2=O)CC1`, the Potency entry was “inactive”. In the case of `CCCCCCCCCCCCCCCC[N+](C)(C)CCN(Cc1ccc(OC)cc1)c1ncccn1`, the Potency is 29.8 µM (active). The same measure, in the same setting: in the case of `O=C(O)c1cc(O)c2c(c1)C(=O)c1cccc(O)c1C2=O` it was 25.1 µM (active).
